The target of test [1] is Sphingosine kinase 1 (Homo sapiens) (UniProt Q9NYA1). As to conditions: at 1 µM.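 Further: mean SPHK1 inhibition value reported from the GSK PKIS kinase panel screen.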
Test [2] addresses T1, Sphingosine kinase 2 (Homo sapiens) (UniProt Q9NRA0).
T1 sequence (whole entry): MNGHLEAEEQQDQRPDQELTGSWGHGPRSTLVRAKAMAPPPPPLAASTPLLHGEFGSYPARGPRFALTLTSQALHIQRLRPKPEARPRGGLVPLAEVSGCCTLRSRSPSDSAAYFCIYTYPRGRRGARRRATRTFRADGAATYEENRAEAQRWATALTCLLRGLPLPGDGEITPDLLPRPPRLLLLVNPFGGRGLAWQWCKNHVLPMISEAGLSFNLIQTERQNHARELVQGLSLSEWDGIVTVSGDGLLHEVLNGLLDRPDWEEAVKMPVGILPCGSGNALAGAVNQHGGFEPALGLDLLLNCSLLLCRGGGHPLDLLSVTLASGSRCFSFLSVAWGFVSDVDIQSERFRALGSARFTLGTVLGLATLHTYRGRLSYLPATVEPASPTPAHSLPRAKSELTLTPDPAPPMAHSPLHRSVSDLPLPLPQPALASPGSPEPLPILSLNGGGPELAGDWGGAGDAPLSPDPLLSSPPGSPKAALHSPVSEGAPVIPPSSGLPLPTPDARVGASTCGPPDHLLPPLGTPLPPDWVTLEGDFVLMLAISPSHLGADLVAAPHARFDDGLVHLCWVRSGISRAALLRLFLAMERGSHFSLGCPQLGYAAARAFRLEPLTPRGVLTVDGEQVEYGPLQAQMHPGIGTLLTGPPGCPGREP
The conditions noted are these: at 0.1 µM.

The target in test [3] is T1, Sphingosine kinase 2 (Homo sapiens). The conditions noted are these: at 1 µM.
In test [4] the target is Casein kinase II subunit alpha (Homo sapiens) (UniProt P68400). As to conditions: at 0.1 µM.
For test [5] the target is unchanged. The conditions noted are these: at 1 µM.
Test [6] has as its target T2, Inhibitor of nuclear factor kappa-B kinase subunit alpha (Homo sapiens) (UniProt O15111).
T2 sequence (whole entry): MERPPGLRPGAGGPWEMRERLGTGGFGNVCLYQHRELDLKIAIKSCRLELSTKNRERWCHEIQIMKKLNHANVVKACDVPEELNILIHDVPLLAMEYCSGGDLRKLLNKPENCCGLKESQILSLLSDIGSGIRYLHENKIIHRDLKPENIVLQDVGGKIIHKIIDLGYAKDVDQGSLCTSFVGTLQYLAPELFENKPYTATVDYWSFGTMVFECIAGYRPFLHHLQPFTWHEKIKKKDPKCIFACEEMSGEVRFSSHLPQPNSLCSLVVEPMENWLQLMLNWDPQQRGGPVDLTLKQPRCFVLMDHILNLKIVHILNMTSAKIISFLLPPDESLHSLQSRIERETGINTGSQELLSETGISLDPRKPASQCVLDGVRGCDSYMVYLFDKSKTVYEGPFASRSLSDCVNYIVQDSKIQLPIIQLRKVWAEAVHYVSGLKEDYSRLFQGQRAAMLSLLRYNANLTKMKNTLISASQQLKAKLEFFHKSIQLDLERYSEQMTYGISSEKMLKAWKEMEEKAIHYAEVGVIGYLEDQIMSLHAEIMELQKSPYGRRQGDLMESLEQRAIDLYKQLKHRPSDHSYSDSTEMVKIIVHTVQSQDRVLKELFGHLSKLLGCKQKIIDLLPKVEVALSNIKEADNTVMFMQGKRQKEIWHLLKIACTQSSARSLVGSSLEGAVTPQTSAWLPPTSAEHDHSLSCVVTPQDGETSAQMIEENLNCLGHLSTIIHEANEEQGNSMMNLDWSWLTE
The conditions noted are these: at 0.1 µM.

Test [7] concerns the target T2, Inhibitor of nuclear factor kappa-B kinase subunit alpha (Homo sapiens). The conditions noted are these: at 1 µM.
The target in test [8] is T3, Inhibitor of nuclear factor kappa-B kinase subunit beta (Homo sapiens) (UniProt O14920).
T3 sequence (whole entry): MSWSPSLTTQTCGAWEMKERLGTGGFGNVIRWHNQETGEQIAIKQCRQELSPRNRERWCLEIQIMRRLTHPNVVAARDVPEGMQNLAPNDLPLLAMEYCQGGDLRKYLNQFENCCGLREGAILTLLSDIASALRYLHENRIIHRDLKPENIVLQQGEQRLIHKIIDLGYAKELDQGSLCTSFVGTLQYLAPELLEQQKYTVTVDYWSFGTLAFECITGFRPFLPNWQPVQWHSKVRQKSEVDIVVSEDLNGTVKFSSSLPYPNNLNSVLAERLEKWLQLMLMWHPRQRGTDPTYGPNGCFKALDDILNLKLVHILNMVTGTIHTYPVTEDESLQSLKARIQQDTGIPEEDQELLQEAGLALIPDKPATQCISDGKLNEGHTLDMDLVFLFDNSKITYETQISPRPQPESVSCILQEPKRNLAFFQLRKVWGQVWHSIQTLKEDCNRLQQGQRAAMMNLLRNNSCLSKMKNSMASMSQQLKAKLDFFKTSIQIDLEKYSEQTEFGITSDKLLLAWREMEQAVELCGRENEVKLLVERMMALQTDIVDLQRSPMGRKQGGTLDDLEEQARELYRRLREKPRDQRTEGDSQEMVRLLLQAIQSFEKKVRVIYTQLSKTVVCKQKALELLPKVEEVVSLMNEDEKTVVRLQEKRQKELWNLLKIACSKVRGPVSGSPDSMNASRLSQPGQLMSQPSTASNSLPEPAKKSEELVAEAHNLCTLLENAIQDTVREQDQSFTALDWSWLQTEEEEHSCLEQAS
As to conditions: at 0.1 µM.

The target in test [9] is T3, Inhibitor of nuclear factor kappa-B kinase subunit beta (Homo sapiens). As to conditions: at 1 µM.
In test [10] the target is T4, Inhibitor of nuclear factor kappa-B kinase subunit epsilon (Homo sapiens) (UniProt Q14164).
T4 sequence (whole entry): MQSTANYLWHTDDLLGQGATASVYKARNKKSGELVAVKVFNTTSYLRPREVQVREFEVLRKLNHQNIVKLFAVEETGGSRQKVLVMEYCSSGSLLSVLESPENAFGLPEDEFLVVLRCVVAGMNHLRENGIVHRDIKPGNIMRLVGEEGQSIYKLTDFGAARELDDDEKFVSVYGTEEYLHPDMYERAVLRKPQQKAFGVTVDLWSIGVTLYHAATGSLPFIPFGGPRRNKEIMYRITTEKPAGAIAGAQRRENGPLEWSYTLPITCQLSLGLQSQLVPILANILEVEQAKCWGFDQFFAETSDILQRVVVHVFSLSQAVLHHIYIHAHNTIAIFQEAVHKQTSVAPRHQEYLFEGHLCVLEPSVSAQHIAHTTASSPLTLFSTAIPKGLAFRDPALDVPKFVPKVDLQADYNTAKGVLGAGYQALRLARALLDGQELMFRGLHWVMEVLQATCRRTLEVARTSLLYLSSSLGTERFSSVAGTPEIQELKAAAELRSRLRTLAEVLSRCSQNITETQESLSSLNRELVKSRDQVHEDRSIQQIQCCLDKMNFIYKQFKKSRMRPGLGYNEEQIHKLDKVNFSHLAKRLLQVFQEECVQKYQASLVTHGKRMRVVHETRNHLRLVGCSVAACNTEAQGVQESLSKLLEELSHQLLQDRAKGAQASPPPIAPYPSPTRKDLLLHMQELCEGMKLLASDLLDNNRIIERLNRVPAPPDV
As to conditions: at 0.1 µM.

Test [11] deals with T4, Inhibitor of nuclear factor kappa-B kinase subunit epsilon (Homo sapiens). As to conditions: at 1 µM.
Test [12] addresses T5, Serine/threonine-protein kinase Nek1 (Homo sapiens) (UniProt Q96PY6).
T5 sequence (whole entry): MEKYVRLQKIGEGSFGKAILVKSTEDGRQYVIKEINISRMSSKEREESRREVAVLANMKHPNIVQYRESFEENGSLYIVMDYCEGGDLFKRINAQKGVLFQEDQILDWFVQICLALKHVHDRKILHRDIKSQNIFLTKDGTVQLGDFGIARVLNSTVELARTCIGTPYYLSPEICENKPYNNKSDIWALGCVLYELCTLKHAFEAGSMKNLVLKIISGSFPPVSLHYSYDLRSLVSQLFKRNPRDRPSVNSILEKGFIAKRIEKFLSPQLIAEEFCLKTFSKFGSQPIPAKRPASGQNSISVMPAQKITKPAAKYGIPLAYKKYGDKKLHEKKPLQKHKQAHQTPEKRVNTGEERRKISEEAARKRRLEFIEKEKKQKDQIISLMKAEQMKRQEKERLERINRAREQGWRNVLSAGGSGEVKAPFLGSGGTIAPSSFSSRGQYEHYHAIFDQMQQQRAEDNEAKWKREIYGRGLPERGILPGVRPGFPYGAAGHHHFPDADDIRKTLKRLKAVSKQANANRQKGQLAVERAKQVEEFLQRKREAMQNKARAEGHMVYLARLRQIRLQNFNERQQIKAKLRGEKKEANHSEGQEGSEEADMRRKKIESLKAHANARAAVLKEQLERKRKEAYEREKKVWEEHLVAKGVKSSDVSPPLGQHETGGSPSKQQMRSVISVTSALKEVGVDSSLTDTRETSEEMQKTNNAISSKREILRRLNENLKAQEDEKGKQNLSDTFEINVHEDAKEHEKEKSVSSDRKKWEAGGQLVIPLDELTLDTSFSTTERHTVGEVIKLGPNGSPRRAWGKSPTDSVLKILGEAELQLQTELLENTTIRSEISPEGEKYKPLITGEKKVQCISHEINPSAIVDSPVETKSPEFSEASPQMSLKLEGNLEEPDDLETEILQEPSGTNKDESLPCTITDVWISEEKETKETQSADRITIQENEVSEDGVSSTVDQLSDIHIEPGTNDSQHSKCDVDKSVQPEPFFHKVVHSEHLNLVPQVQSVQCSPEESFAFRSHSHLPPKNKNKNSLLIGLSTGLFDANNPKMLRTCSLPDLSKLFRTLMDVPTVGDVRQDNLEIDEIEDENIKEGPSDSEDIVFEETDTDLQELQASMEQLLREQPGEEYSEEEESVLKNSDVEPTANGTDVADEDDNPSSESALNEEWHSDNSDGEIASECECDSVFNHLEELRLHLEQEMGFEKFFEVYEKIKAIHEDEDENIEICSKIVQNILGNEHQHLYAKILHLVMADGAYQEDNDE
As to conditions: at 0.1 µM.

The target of test [13] is T5, Serine/threonine-protein kinase Nek1 (Homo sapiens). As to conditions: at 1 µM.
The target in test [14] is T6, Serine/threonine-protein kinase Nek2 (Homo sapiens) (UniProt P51955).
T6 sequence (whole entry): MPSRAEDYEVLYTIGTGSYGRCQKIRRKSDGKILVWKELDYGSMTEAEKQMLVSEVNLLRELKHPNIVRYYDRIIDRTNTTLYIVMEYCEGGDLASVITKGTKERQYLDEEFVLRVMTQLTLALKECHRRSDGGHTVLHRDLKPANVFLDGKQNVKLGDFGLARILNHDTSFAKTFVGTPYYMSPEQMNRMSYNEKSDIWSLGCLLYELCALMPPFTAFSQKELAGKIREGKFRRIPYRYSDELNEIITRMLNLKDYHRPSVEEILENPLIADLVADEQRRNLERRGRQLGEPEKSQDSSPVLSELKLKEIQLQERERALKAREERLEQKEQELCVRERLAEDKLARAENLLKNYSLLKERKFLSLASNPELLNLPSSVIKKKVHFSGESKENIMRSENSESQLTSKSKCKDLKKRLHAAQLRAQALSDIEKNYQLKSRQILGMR
The conditions noted are these: at 0.1 µM.

Test [15] concerns the target T6, Serine/threonine-protein kinase Nek2 (Homo sapiens). The conditions noted are these: at 1 µM.
In test [16] the target is Serine/threonine-protein kinase Nek6 (Homo sapiens) (UniProt Q9HC98). As to conditions: at 0.1 µM.
Test [17] has the same target. As to conditions: at 1 µM.
For test [18], the target named is Serine/threonine-protein kinase Nek7 (Homo sapiens) (UniProt Q8TDX7). As to conditions: at 0.1 µM.
Test [19] has the same target. The conditions noted are these: at 1 µM.
The target in test [20] is T7, Serine/threonine-protein kinase Nek9 (Homo sapiens) (UniProt Q8TD19).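 Further: reported value is the mean percent inhibition of NEK9.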
T7 sequence (whole entry): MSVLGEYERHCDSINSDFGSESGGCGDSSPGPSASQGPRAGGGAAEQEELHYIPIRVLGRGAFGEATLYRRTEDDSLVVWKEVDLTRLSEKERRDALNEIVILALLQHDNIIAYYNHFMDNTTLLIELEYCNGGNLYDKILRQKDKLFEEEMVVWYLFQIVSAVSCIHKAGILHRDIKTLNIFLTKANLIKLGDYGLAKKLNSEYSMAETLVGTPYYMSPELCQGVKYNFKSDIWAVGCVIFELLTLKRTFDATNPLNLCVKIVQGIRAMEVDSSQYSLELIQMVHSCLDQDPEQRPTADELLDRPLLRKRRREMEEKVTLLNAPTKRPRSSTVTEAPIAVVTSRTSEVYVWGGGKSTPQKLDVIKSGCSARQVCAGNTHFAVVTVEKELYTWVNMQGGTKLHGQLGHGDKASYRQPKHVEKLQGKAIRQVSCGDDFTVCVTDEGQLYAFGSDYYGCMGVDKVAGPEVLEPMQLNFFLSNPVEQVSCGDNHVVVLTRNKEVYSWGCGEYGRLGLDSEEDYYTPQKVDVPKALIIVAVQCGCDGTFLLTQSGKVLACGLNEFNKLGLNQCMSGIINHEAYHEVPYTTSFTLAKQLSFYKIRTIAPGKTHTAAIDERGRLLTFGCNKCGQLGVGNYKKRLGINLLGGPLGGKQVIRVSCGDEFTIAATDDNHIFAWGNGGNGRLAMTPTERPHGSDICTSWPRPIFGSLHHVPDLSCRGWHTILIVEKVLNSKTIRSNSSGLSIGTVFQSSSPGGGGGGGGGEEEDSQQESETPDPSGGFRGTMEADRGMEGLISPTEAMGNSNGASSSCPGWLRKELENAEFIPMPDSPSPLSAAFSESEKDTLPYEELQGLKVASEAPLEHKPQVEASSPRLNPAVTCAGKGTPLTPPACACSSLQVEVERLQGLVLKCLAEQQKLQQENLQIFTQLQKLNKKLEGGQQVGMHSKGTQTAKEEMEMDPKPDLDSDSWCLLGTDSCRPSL
The conditions noted are these: at 0.1 µM.

Chain of Serine/threonine-protein kinase Nek6 (Homo sapiens) (Q9HC98 whole entry): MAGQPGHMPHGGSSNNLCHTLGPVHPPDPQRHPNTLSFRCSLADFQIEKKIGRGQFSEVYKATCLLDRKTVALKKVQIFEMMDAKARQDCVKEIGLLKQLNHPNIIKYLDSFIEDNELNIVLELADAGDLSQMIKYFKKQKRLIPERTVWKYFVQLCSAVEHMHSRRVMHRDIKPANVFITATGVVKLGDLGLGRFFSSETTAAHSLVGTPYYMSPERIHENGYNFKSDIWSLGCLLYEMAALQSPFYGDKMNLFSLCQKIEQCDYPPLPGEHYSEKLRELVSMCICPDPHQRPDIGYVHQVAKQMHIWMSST
Chain of Casein kinase II subunit alpha (Homo sapiens) (P68400 whole entry, looked up): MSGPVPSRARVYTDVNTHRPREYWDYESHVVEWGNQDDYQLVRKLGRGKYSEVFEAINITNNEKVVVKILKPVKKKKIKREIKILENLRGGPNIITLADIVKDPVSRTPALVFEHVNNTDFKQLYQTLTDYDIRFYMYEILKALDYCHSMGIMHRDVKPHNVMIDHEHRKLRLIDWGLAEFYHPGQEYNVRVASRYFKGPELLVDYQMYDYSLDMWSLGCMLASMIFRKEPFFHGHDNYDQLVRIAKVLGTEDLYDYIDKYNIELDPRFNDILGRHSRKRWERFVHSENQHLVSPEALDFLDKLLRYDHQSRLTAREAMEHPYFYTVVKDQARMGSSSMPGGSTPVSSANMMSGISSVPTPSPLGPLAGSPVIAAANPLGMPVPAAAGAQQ
Chain of Serine/threonine-protein kinase Nek7 (Homo sapiens) (Q8TDX7 whole entry, looked up): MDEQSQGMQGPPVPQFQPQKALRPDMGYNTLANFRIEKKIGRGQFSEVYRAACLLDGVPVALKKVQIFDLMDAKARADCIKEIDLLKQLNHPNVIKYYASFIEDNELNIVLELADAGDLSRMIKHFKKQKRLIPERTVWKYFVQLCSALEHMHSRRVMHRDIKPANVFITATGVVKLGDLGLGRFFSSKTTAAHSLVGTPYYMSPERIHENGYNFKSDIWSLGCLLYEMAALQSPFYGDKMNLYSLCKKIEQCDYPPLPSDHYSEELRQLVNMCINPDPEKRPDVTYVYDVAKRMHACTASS
Chain of Sphingosine kinase 1 (Homo sapiens) (Q9NYA1 whole entry): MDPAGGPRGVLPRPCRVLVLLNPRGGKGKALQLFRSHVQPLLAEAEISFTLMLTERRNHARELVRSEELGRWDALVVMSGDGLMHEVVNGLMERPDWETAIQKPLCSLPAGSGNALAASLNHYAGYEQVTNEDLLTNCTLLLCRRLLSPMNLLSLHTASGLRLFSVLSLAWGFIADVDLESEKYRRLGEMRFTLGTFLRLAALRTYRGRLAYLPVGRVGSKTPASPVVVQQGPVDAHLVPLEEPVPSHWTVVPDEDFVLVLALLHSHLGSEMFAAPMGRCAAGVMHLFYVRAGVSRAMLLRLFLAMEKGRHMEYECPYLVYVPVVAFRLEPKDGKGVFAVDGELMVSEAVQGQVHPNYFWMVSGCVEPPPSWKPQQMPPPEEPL

For orientation: inhibition means the share of the control response that was lost under treatment. Low readings indicate a response near the control, high ones a response far below the control. As for `CS(=O)(=O)CCNCc1ccc(-c2ccc3ncnc(Nc4ccc(OCc5cccc(C(F)(F)F)c5)cc4)c3c2)o1`, the inhibition in test [1] was determined as 0.32%; in test [2], 0.1%; in test [3] it was 0.04%; in test [4], 5.1%; in [5] it was 4.66%; in test [6], 3.34%. Besides, the inhibition was 4.53% in test [7]; 4.47% in test [8]; 8.68% in test [9]; 4.74% in test [10]; 4.77% in test [11]; 3.08% in test [12]. For the same molecule, the inhibition stood at 8.21% in test [13]; 7.25% in test [14]; 6.57% in test [15]; 0.78% in [16]; 4.95% in test [17]; 2.96% in [18]. The inhibition in test [19] is 7.52%; in test [20] it was 4.02%.

The record behind these values is ChEMBL document CHEMBL1961873, “Compounds: GSK PKIS; Assays: Nanosyn kinase panel” (2012).
